Only some compounds are listed: those with a hit (about 11% of all), similar ones and a draw of the others.
CBFb RUNX1 block – blocks binding between human CBF-beta and RUNX1; AlphaScreen CBFb-His/RUNX1-biotin binding, biochemical; Potency, µM (series often up to 59.8 µM), actives largely listed as inhibitors; 230,000 tested, under 10 active; AID 1477
Target sequence (Q01196 whole entry, looked up): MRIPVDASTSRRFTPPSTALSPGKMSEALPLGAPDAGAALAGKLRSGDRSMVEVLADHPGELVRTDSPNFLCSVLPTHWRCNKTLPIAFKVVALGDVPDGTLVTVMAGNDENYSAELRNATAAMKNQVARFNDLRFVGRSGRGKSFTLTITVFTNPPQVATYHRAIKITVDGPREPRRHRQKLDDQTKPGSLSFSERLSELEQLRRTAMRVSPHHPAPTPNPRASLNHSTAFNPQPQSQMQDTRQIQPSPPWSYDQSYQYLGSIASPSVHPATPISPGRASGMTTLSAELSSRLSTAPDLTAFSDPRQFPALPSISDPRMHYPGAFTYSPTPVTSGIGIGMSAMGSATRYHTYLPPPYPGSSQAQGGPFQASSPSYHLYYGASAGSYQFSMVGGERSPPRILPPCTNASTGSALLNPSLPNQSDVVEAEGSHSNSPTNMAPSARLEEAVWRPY
Target sequence (Q13951 whole entry, looked up): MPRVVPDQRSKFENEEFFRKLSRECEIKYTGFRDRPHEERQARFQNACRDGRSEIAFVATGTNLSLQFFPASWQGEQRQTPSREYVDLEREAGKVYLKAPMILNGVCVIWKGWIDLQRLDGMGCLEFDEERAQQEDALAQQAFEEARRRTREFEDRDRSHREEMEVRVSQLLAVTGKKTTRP
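CBF-beta (His) and RUNX1 (biotin), 30 nM each; 20 min preassociation; + compound, 15 min; + beads 50 ng each (Ni, streptavidin), 90 min; RT; AlphaScreen read.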
HttQ103 aggreg – reduces HttQ103-GFP aggregates in PC12 cells. PC12 HttQ103-GFP aggregates, Acumen cytometry, 40 h. Potency, µM (highest dose often 46.1 µM), most hits filed as inhibitors. actives 1.1% (n = 220,000). AID 1688; also: nearly all actives have a fitted effect of over 60% in size
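Inducible Q103 Huntingtin exon 1–GFP PC12 line, 1500 cells/well in phenol red free DMEM with 5% equine and 5% calf serum. Tebufenozide 100 nM induced expression; compounds titrated; aggregates quantified by cytometry.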
PNC inhibitor – blocks assembly of the perinucleolar compartment; PC3M PTB-GFP, PNC prevalence imaging, 16 h; stronger effect = lower value; actives 3.1% (n = 140,000); activity change (PNC), negative = inhibition, % at 10 µM;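 active = readout at or below -70, meaning at least 70% loss of cells showing the perinucleolar compartment, a nuclear body marking cancer cells; inconclusive = readout between -30 and a set limit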
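Read-out is percentage of cells bearing a perinucleolar compartment, from automated 20x imaging of fixed, Hoechst-stained PC3M PTB-GFP cells. Cells were seeded 4 h, then exposed 16 h to compound (23 nl of library stock) in duplicate plates.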
ALDH1A1 inh – blocks purified human ALDH1A1 activity; Purified ALDH1A1, NADH fluorescence, propionaldehyde substrate; actives 7.3% (n = 220,000); Potency, µM (top dose mostly 75.3 µM), hits mostly inhibitors; P00352; AID 1030; active = well fitted inhibition curve with a large enough effect, not every such curve was filed as active; inconclusive = small, poorly fitted or top-dose-only effect, or another doubt; inactive = no such curve, though single readings can be large or run the other way
HPGD inh – inhibitors of human 15-hydroxyprostaglandin dehydrogenase (HPGD); purified HPGD, NADH fluorescence kinetic, PGE2 substrate; Potency, µM, most hits filed as inhibitors; actives 4.3% (n = 150,000); active = well fitted inhibition curve with a large enough effect, not every such curve was filed as active; inconclusive = small, poorly fitted or top-dose-only effect, or another doubt; inactive = no such curve, though single readings can be large or run the other way
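NADH formation kinetics: reaction with 30 uM PGE2 and 1 mM NAD+ (final), 20 nM enzyme, Tris-HCl pH 8 with Tween 20, after 15 min compound preincubation at room temperature. Fluorescence change, last versus first of five reads.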
HTT ATP protect – cytoprotection in Huntington HTT-Q103 PC12 cell model; AID 1471; Potency, µM (highest dose often 56.4 µM), hits mostly activators; PC12 HTT-Q103 induced, cytoprotection, ATP luminescence, 40 h; actives 0.14% (n = 230,000); also: nearly all actives have a fitted effect of over 45% in size
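Quantitative HTS on tebufenozide-induced (100 nM) PC12 cells expressing HTTQ103 exon 1–GFP; compounds tested as a concentration series; survival measured via cellular ATP.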
Numbers stand for hits; - = inactive; ? = inconclusive; . = no result shown; ! = not active in a repeat; [ ] = remark or other dose. Unless noted, calls follow the shape of the dose curve; as a rule, active = well fitted curve in the direction sought with a large enough effect; inconclusive = small, poorly fitted or top-dose-only effect, or another doubt; inactive = no such curve, though single readings can be large; an effect the other way counts as inactive or inconclusive.

SMILES	CBFb RUNX1 block	HttQ103 aggreg	PNC inhibitor	ALDH1A1 inh	HPGD inh	HTT ATP protect
c1cncc(CNc2ccnc(-c3cccnc3)n2)c1	.	.	.	-	.	-
CCOC(=O)C(NC(C)=O)(Nc1ccc(S(=O)(=O)Nc2cc(C)nc(C)n2)cc1)C(F)(F)F (stereo not drawn)	-	-	?	14.1µM	-	-
COc1ccc2c(c1)c1nnc(SCC(=O)N3CCCCC3C)nc1n2C (stereo not drawn)	-	-	-	?	15.8µM	-[10 µM]
O=C(C1CC1c1ccccc1)N1CCN(c2cccc(Cl)c2)CC1 (stereo not drawn)	-	-	-	20µM	-	-
CCOC(=O)c1ccc(Oc2nc(OC)nc(N(C)C)n2)cc1	-	-	-93	-	-	-[10 µM]
Fc1cccc(CSc2nc3ncccc3[nH]2)c1	-	-	-	?	17.8µM	-
COc1cccc(OCc2nc(-c3cccc([N+](=O)[O-])c3)no2)c1	-	-	.	-	.	-
CCOc1ccc(NC(=O)C2C3CC/C=C\CCC32)cc1 (stereo not drawn)	-	-[9.22 µM]	.	.	.	-[10 µM]
Cc1ccc(/C=N/NC(=O)c2cccs2)o1	-	-	-82.5	-	-	-[10 µM]
O=C(Nc1nnc(SCc2ccc(F)cc2)s1)c1ccc2ncsc2c1	-	-	-	?	-	-[10 µM]
CCc1cccc(C)c1NC(=O)COC(=O)C(NS(=O)(=O)c1ccc(Cl)cc1)C(C)O (stereo not drawn)	-	-	?	-	-	.
CN1CCN(C(=O)NC2CCCCC2)CC1	-	-	?	?	-	-[10 µM]
C1CNCCNCCCNCCNC1	?	-	-114.6	-	-	.
C=CCN1C(C(=O)c2ccccc2)=C(OC(=O)COc2ccccc2)c2ccccc2S1(=O)=O	-	12.6µM	-	-	-	-[10 µM]
Brc1cc(Br)c2nc(-c3cccs3)ccc2c1	-	-	-	-	-	-
COCCNc1cc(-c2ccccc2C)ncn1	.	.	.	?	.	-
O=C(CSc1nc2ccccc2n1CC(=O)N1CCCC1)N1CCN(C(=O)c2ccco2)CC1	-	-	-	-	-	-[10 µM]
CCC(=O)OCC(=O)[C@@]1(OC(=O)CC)[C@H](C)C[C@@H]2[C@H]3CCC4=CC(=O)C=C[C@]4(C)[C@]3(Cl)[C@@H](O)C[C@@]21C	-	.	.	-	-	-
Cc1nn(-c2ccccc2)c(Cl)c1/C=C1\SC(=S)N(CCCCCC(=O)O)C1=O	-	-[9.22 µM]	.	.	.	-[10 µM]
CC(C)(N=NC(C)(C)C(=N)N)C(=N)N	-	.	.	31.6µM!	-	?
COc1cccc(CN(c2ccc3c(c2)CCC3)S(=O)(=O)c2ccc(-n3cnnn3)c(OC)c2)c1	-	-	?	2.51µM	-	-[10 µM]
CC(=O)c1sc(Nc2ccccn2)nc1C	-	-	?	20µM	-	-[10 µM]
Cc1onc(-c2c(Cl)cccc2Cl)c1C(=O)n1nnc2ccccc21	-	-[9.22 µM]	-	-	-	-
O=C1CCC/C(=N\NC(=O)c2ccc(COc3ccccc3-c3ccccc3)cc2)C1	-	-	.	-	.	-[10 µM]
Cc1onc(-c2ccccc2Cl)c1C(=O)N1CCN(c2nc3ccccc3s2)CC1	-	-	-112.6	14.1µM	-	-
SMILES	CBFb RUNX1 block	HttQ103 aggreg	PNC inhibitor	ALDH1A1 inh	HPGD inh	HTT ATP protect
CS(=O)(=O)c1ccc2nc(NC(=O)Oc3ccccc3)sc2c1	-	-	-	3.2µM	-	-
COc1ccc(Cl)cc1C(=O)NNC(=S)NC(=O)c1cc(-c2ccccc2)nc2ccccc12	-	-	-	32µM	?	?
O=C(CSc1nc(-c2cccs2)cc(C(F)(F)F)n1)Nc1cc(OCC(F)(F)F)cc([N+](=O)[O-])c1	-	-	-90	-	-	-[10 µM]
COc1ccccc1CN1CC[C@@]2(CCCN(C(=O)c3cccn3C)C2)C1	.	.	.	?	-	-
COc1ccc(C(=O)c2c(C(F)(F)F)oc3c2C(=O)c2ccccc2C3=O)cc1	-	3.2µM	?	-	-	-
O=C(CS(=O)(=O)c1ccc(Cl)cc1)NCCS(=O)(=O)c1ccc(Cl)cc1	-	-	.	-	.	-
COc1ccc(-c2oc(NC(=O)CCl)c(C#N)c2-c2ccc(OC)cc2)cc1	-	-[9.22 µM]	-	2.51µM	-	-
N#Cc1cccc(CS(=O)(=O)c2nnnn2C2CCCCC2)c1	-	.	.	25.1µM	-	?
CC(=O)NC1=C(N(C)C2CCS(=O)(=O)C2)C(=O)c2ccccc2C1=O (stereo not drawn)	-	13µM	-	?	-	.
